Reference: the supplement of paper PMC6555819

What follows are sequences tested on VDR:RXRa (NR concentration 270 nM, RXRa partner concentration 90 nM) (assay: PBM binding z-score (relative to random genomic background probes); higher = stronger binding; sequences stand for … in GC…GCGATTGACAGCGTAGAATGAAGG).
Protocol: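 Protein-binding microarray (Agilent 4x180K custom design, double-stranded 60-nt probes: 5' GC cap, 34-nt variable region, 24-nt constant primer region; full probe sequence given). Purified or IVT nuclear receptor:RXRα heterodimers (3:1 NR:RXRα, mostly 270:90 nM) or homodimers were incubated for 1 h in PBS with 2% milk and no ligand, then detected with Alexa488 antibodies. Fluorescence from o1-orientation probes (~5 replicates averaged) was converted to z-scores against 500 random hg19 background probes. Variable regions are seed direct-repeat (DR0–DR5) sites, all their single-nucleotide variants and half-site ablations.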

Row | Sequence | PBM binding z-score
1 | CGACCAAGGTCATAGGAGGTCAGTGAAGACAGAT | 6.59
2 | CCGACTGGGGCAGAAAGGTTACAATACCATCCGG | 1
3 | TAGCCTAGGTCATGGGCCAGTCTACCACGCGAAC | 1.82
4 | ATCGAAAAGTCGACGAGGTGAGTATACACCGTTT | 0.461
5 | AGAATCAGGTTACCAAAGATCAGGGAAACGCTTG | -0.0357
6 | ACTATTAGTTGAGGCGAGGGCAACCGATAGGTTG | 0.632
7 | GTACCAAGGTGTATAGGTCGTTGATGAGTAGGCG | 0.168
8 | GCTTGAAGATCAAGGTTAAGAAAGACTAAGCTAA | 0.0982
9 | TTACGAAGGTGAAGGTCGTTGATCCCTCTGTAGA | 1.39
10 | ATCGACAGGTCGACGAGGTGAGTATACACCGTTT | 2.85
11 | CAGTCTAGGTCAGGGCCAGTATAGGAGGAACGTT | 0.403
12 | TCATATAGGTAAACAGGTGAAAGTCCGTAAGTTA | 1.27
13 | CAAACTAGGTCACGAAAGGTCAAAGTCGAATGAC | 6.91
14 | CCTCGGAGGACAACAGGAGGTCCGAGCTGCCAGA | -0.665
15 | CCAGACAGGTGAGAAGGTAACTTAGCCTCGATTA | 0.0956
16 | ACTAGCAGGCCAAGTTTGGGTCACTCTAACAAAG | 0.395
17 | CCTACTGGGCCAAAGGTAATTGATTCCAATGCTC | -0.387
18 | ACTCGGAGGACAAAAGTCAGAGCTACGCCAGTGA | -0.553
19 | CCTAGTTGGTTAAGGTCACACACGCTATAGGTAC | 4.4
20 | CGAATTAGGTCATTGACAGGACAGTGAATAGTAA | 2.3

Row | Sequence | PBM binding z-score
21 | TCTATTAGTTGATTAGGACAACCGAAACAGCGGA | 1.12
22 | CCTAGTTGGTCAAGGTCACAAACGCTATAGGTAC | 3.73
23 | GGAACGAGGGCAAGTTGACAGCAGAGTTTGATGG | 0.799
24 | CCTCGGATGACAGAAGGTCAGAGCTGTCCGCTTT | 1.21
25 | GCTAGTTGGTCAGAAAAAGGTCACACACCGGTCG | 3.77
26 | TTTGCTAGGTCAGTTGGTCAGCTAACGAGCTGCC | 0.134
27 | TCGAGTAGGTTACCAATGGGGCATTTAGCTTTCT | 0.185
28 | GCACACAGGTGAAACGCAGGTAACTCAGGGTGGC | -0.336
29 | CCAGACAGGTGACAAGGTAACTCAGCCTCGATTA | 0.0377
30 | GCATATAGGTAAGACAAGGTGAAAGTCCGATTGT | 0.0453
31 | TCTGTTAGGTCAGTTGGTCAGCTAACGAGCTGCC | 0.897
32 | CCTAGTTGGTCAGGAGGTCGCACACCGGATATGA | 1.41
33 | CGAACTACGTCAAGGACAGTGAATCTCCGCACGC | -0.475
34 | ACGAGTTGGTCAGCTGAGGTCACACACAATTCGG | 4.62
35 | CTACCAAGGTGAACAAGGTCGTTAATTACTATTC | 6.04
36 | CGAACGAGAGCATGAGTTGATAGCAAATGCCGAT | -0.244
37 | CGTCAAAGTACAAGGTAACGTAACAGAAAGCAGC | 0.215
38 | CCTACTGGGCCACGGTCATTGATCAGTCAAAGCA | -0.388
39 | CCGACTGGGGCATAAGGTTAACATAAGCCAGCCC | 0.684
40 | TCTTGTAGATCAGCCGGTTAAGAAAGCTGGCCAA | -0.00365
